Screens: PubChem BioAssay, National Center for Advancing Translational Sciences (NCATS)
Rows were chosen to be rich in hits. Some 12% of all compounds tested hit in one or more screens of this group.
Pf growth 48h – Primary qHTS for delayed death inhibitors of the malarial parasite plastid, 48 hour incubation; P. falciparum luciferase growth in erythrocytes, 48 h; Potency, µM (doses to about 28.7 µM), for inactives: at the highest dose activity change, negative = inhibition, hits mostly inhibitors; 310,000 tested, 5.9% active; AID 504832, 2011; also: % is scaled to controls: 0 for no effect and ±100 for the full control effect
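Parasite viability was followed by luminescence of a genomically integrated firefly luciferase. Cultures held 0.1% parasitemia at 2% hematocrit (final), incubated under 5% CO2 at 37 C.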
SARS PLpro yeast – qHTS of Yeast-based Assay for SARS-CoV PLP | S. cerevisiae expressing SARS-CoV PLpro, growth rescue | Potency, µM (series often up to 32.9 µM), for the others: top-dose activity, positive = growth rescue, hits mostly activators | 330,000 tested, 0.19% active; calls by dose curve; also: 0% is about no effect; nearly all actives have a fitted effect of over 55% in size
Pf growth 96h – Primary qHTS for delayed death inhibitors of the malarial parasite plastid, 96 hour incubation; 320,000 tested, 6.9% active; P. falciparum luciferase reporter growth, 96 h; AID 504834, 2011; Potency, µM (doses to about 28.7 µM), without a hit: top-dose activity change, negative = inhibition, most hits filed as inhibitors; also: % is scaled to controls: 0 for no effect and ±100 for the full control effect
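Parasite growth measured via integrated firefly luciferase reporter in P. falciparum. Infected erythrocytes at 2% hematocrit, 0.05% parasitemia final were treated 96 hours at 37 C under 5% CO2, and luminescence was read.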
Sm TGR block – qHTS Assay for the Inhibitors of Schistosoma Mansoni Peroxiredoxins. Schistosoma mansoni thioredoxin glutathione reductase (TGR), Q962Y6. purified TGR, DTNB reduction, TNB absorbance 405 nm. Potency, µM (top dose mostly 114 µM), inactives show top-dose activity change, negative = inhibition, hits mostly inhibitors. 360,000 tested, 3% active. AID 485364, 2010; also: % is scaled to controls: 0 for no effect and ±100 for the full control effect; nearly all actives have a fitted effect of over 60% in size
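Kinetic colorimetric format: TGR-catalysed, NADPH-driven DTNB reduction monitored via TNB absorbance. Enzyme dispensed at 20 nM; compound exposure 15 min at room temperature before reaction start.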
Starred values were filed as active, the others as inactive. Unless noted, calls follow the shape of the dose curve; as a rule, active = well fitted curve in the direction sought with a large enough effect; inconclusive = small, poorly fitted or top-dose-only effect, or another doubt; inactive = no such curve, though single readings can be large; an effect the other way counts as inactive or inconclusive. Potency is read from the fitted curve at half-maximal effect.

How did CSCC(C)N1CCC(CCC(=O)NC2CC2)CC1 (centres undefined) do in these assays?
Pf growth 48h: -7%; SARS PLpro yeast: 1%; Pf growth 96h: 51%; Sm TGR block: -5%

What do the screens show for `c1ccc2c(CN3CCCCCC3)c[nH]c2c1`?
Pf growth 48h: 45%; SARS PLpro yeast: -2%; Pf growth 96h: -18%; Sm TGR block: 6%

Results for CCCC(=O)NC(c1ccccc1)c1ccc2cccnc2c1O (centres undefined) ?
Pf growth 48h: 2.3µM*; SARS PLpro yeast: inconclusive; Pf growth 96h: inconclusive; Sm TGR block: inconclusive

How did O=C(CN1C(=O)c2ccccc2C1=O)NCCc1c[nH]c2ccccc12 do in these assays?
Pf growth 48h: -2%; SARS PLpro yeast: -1%; Pf growth 96h: 5.2µM*; Sm TGR block: -5%

What do the screens show for `Cc1cc(C=O)c(C)n1C1CCCCC1`?
SARS PLpro yeast: 4%; Pf growth 96h: -9%; Sm TGR block: 0%

What do the screens show for `Cc1oc(-c2ccc(Cl)cc2)nc1CS(=O)CC(=O)NCCCN1CCN(Cc2ccccc2)CC1` (centres undefined)?
Pf growth 48h: inconclusive; SARS PLpro yeast: -1%; Pf growth 96h: 9.3µM*; Sm TGR block: -6%

Results for c1coc(-c2nc3ccccc3nc2-c2ccco2)c1 ?
Pf growth 48h: -14%; SARS PLpro yeast: -2%; Pf growth 96h: inconclusive; Sm TGR block: 3.5µM*

How did COc1cc(C(=O)N[C@H](C(=O)NC2CCCc3ccccc32)C(C)C)cc(OC)c1OC (some centres undefined) do in these assays?
SARS PLpro yeast: -10%

Results for COc1ccc(NC(=O)C2CCCN(C(=O)Nc3ccc(F)cc3)C2)cc1 (centres undefined) ?
Pf growth 48h: -3%; SARS PLpro yeast: 10%; Pf growth 96h: 2%; Sm TGR block: -1%

What do the screens show for `CCOc1ccc(Nc2ncnc3c2c(-c2ccccc2)cn3-c2cccc(C)c2)cc1`?
Sm TGR block: 7%

How did Oc1ccc(NCc2cccc(OCc3ccc(F)cc3)c2)cc1 do in these assays?
Pf growth 48h: inconclusive; SARS PLpro yeast: -3%; Pf growth 96h: 14%; Sm TGR block: 28µM*

Results for C/C(=N/NS(=O)(=O)c1ccccc1)c1c[nH]c2ccccc12 ?
Pf growth 48h: 17%; SARS PLpro yeast: 5%; Pf growth 96h: inconclusive; Sm TGR block: inconclusive

What do the screens show for `CCOc1ccc(NC(=O)c2sc(-n3nc(C)c(CCC(C)C)c3C)nc2C)cc1`?
Sm TGR block: 3%

Results for CC1(C)c2ccccc2N2CCC(=O)NC21/C=C/c1ccco1 (centres undefined) ?
Pf growth 48h: inconclusive; SARS PLpro yeast: -8%; Pf growth 96h: 10µM*; Sm TGR block: 25µM*

What do the screens show for `COc1ccc(-c2nn(-c3ccccc3)cc2/C=N/NC(N)=S)cc1OC`?
Pf growth 48h: 12µM*; SARS PLpro yeast: 25%; Pf growth 96h: 15µM*; Sm TGR block: -3%

What do the screens show for `CCN1C(=O)[C@@H]2[C@@H](c3ccc(-c4ccc(Cl)c(Cl)c4)cc3)N3CCCC[C@@]3(C(=O)OC)[C@@H]2C1=O`?
Pf growth 48h: 0%; SARS PLpro yeast: 0%; Pf growth 96h: inconclusive; Sm TGR block: -14%

Results for COc1cc(/C=C(/C#N)c2ccc(C)cc2)ccc1Oc1ccc([N+](=O)[O-])cn1 ?
Pf growth 48h: inconclusive; SARS PLpro yeast: 4%; Pf growth 96h: 5%; Sm TGR block: 3%

What do the screens show for `O=C(O)C(=O)Cc1c[nH]c2ccccc12`?
Pf growth 48h: inconclusive; SARS PLpro yeast: -12%; Pf growth 96h: -31%; Sm TGR block: 45µM*

What do the screens show for `O=C(NCCNCC(O)COc1ccc(O)cc1)N1CCOCC1` (centres undefined)?
Pf growth 48h: -15%; Pf growth 96h: 6.7µM*

Results for O=C(O)[C@H]1CCCN1C(=O)c1ccccc1N1C(=O)[C@@H]2Cc3c([nH]c4ccccc34)C(c3cccc(Cl)c3)N2C1=O (some centres undefined) ?
Pf growth 48h: inconclusive; SARS PLpro yeast: 2%; Pf growth 96h: inconclusive; Sm TGR block: -15%

What do the screens show for `C/C(=N\NC(=O)c1ccc(Cn2cc(Br)cn2)o1)c1cccc(NC(=O)C(C)C)c1`?
Pf growth 48h: -15%; SARS PLpro yeast: 5%; Pf growth 96h: 12µM*; Sm TGR block: 2%

What do the screens show for `CCc1noc(C)c1C(=O)Nc1ccc(S(=O)(=O)N2CCCCC2)cc1`?
Pf growth 48h: inconclusive; SARS PLpro yeast: -1%; Pf growth 96h: inconclusive; Sm TGR block: 1%

What do the screens show for `CC1CCCC(C)N1C(=O)COC(=O)/C=C/c1ccc(Br)o1` (centres undefined)?
SARS PLpro yeast: -4%

What do the screens show for `C=Cn1c(P(=S)(N2CCOCC2)N2CCOCC2)cc2c1CCCC2`?
Pf growth 48h: 12µM*; SARS PLpro yeast: -5%; Pf growth 96h: 21%; Sm TGR block: 1%

Results for COc1ccc(/C(O)=C2/C(=O)C(=O)N(CCN(C)C)C2c2ccc(C)cc2)cc1Cl (centres undefined) ?
Pf growth 48h: 14%; SARS PLpro yeast: 4%; Pf growth 96h: 1%; Sm TGR block: -20%

Results for COCCNC(=O)CN(C(=O)CCC(=O)Nc1ccccn1)c1ccc(C)c(C)c1 ?
Pf growth 48h: -18%; SARS PLpro yeast: 3%; Pf growth 96h: 9.3µM*; Sm TGR block: 7%

Results for COc1ccc(CNC(=O)C(c2ccncc2)N(C(=O)Cc2cccs2)c2ccc(C)cc2)cc1 (centres undefined) ?
Pf growth 48h: inconclusive; SARS PLpro yeast: -1%; Pf growth 96h: inconclusive; Sm TGR block: 17%

What do the screens show for `Cn1c(CCNC(=O)c2cccs2)nnc1SCC(=O)Nc1nc(-c2ccccc2)cs1`?
Pf growth 48h: 7.4µM*; SARS PLpro yeast: -5%; Pf growth 96h: 14%; Sm TGR block: 1%

Results for O=[N+]([O-])C(/C=C(\Cl)[N+](=O)[O-])=C(N1CCCCC1)N1CCCCC1 ?
Pf growth 48h: inconclusive; SARS PLpro yeast: -4%; Pf growth 96h: 1.2µM*; Sm TGR block: inconclusive

What do the screens show for `CC(=O)c1c[nH]c(C(=O)NCC2CCCO2)c1` (centres undefined)?
Pf growth 48h: 11%; SARS PLpro yeast: inconclusive; Pf growth 96h: 46%; Sm TGR block: 6%
